From PubChem BioAssay (EPA / NIEHS) come the findings set out here.

Results filed as inconclusive are left out. Active and inactive are the calls of the source. Rule for the calls, unless noted: active = hit-call score of the fitted dose curve at least 0.9, where 1 is the maximum; inactive = score below 0.9.

A short description of experiment [1]: CCTE_Shafer_MEA_dev_firing_rate_mean: CCTE's Neural Network Formation Assay for Mean Firing Rate, Shafer Lab (AID 2284031). The essentials: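 Steps: seed rat cortical cells (1.5 x 10^5/well) with laminin on PEI-coated MEA; dose day 0; record DIV 5/7/9/12, full media and compound exchange after DIV 5 and 9 recordings; compute well-mean firing rate AUC.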
The nature of experiment [2]: CCTE_Shafer_MEA_dev_per_burst_spike_percent: CCTE's Neural Network Formation Assay for Percent of Spikes in a Burst, Shafer Lab (AID 2284032). The essentials:
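Value is trapezoidal AUC over recordings on days 5, 7, 9 and 12 of the well-mean fraction of spikes falling in single-electrode bursts; rat cortical cultures exposed continuously from plating, treatment renewed DIV 5 and 9, fitted downward against DMSO.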

A short description of experiment [3]: CCTE_Shafer_MEA_dev_active_electrodes_number: CCTE's Neural Network Formation Assay for Number of Active Electrodes, Shafer Lab (AID 2284040; active = hit-call score of the fitted dose curve at least 0.9, where 1 is the maximum). The essentials:
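Counts electrodes per well firing at least 5 spikes/min, recorded on days 5, 7, 9 and 12 in rat cortical cultures dosed continuously from plating (treatment refreshed DIV 5, 9). Value is the area under the curve over recordings, fitted downward relative to DMSO.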

A short description of experiment [4]: CCTE_Shafer_MEA_dev_burst_rate: CCTE's Neural Network Formation Assay for Burst Rate, Shafer Lab (AID 2284042). The method in brief:
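Rat primary cortical cultures on PEI/laminin MEA; compound from plating, re-dosed at DIV 5, 9 media change. Single-electrode bursts/recording length, well mean of active electrodes; AUC over DIV 5–12 recordings; loss-of-signal vs DMSO.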

The nature of experiment [5]: CCTE_Shafer_MEA_dev_bursting_electrodes_number: CCTE's Neural Network Formation Assay for Number of Bursting Electrodes, Shafer Lab (AID 2284043; active = hit-call score of the fitted dose curve at least 0.9, where 1 is the maximum). The method in brief: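 Counted: electrodes with burst rate ≥1 per 2 min in each well. Cells: primary rat cortex, 1.5 x 10^5/well, on 16-electrode MEA wells. Exposure: DIV 0–12, compound renewed DIV 5 and 9. Recording days 5, 7, 9, 12; AUC vs DMSO baseline.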

A short description of experiment [6]: CCTE_Shafer_MEA_dev_per_burst_interspike_interval: CCTE's Neural Network Formation Assay for Burst Interspike Interval, Shafer Lab (AID 2284044). The method in brief:
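Readout is the average time between spikes inside single-electrode bursts, taken as a well mean across bursting electrodes. Cortical neurons from rat developed networks on MEA plates under continuous 12-day exposure; recordings on days 5, 7, 9 and 12 were integrated by trapezoidal AUC.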

Experiment [7] can be described thus: CCTE_Shafer_MEA_dev_burst_duration_mean: CCTE's Neural Network Formation Assay for Mean Burst Duration, Shafer Lab (AID 2284045). The essentials:
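Network-formation assay in primary rat cortical neurons; treatment spans twelve days of development. Mean burst duration per well is integrated by trapezoidal AUC and fitted in the loss-of-signal direction against DMSO baseline.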

Experiment [8] is described as follows: CCTE_Shafer_MEA_dev_interburst_interval_mean: CCTE's Neural Network Formation Assay for Mean Interburst Interval, Shafer Lab (AID 2284046).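 Note: well-mean interburst interval of bursting electrodes as AUC over four recording days; curve fitted for decrease in interburst interval relative to DMSO.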 The method in brief: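 Rat cortical neurons, 1.5 x 10^5 cells/well, 48-well MEA; compound from day 0 through DIV 12, media and treatment renewed DIV 5/9. Recordings DIV 5, 7, 9, 12; well-mean interburst interval → trapezoidal AUC, loss direction vs DMSO.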

Experiment [9] in a line: CCTE_Shafer_MEA_dev_inter_network_spike_interval_mean: CCTE's Neural Network Formation Assay for Mean Inter-network Spike Interval, Shafer Lab (AID 2284047). The method in brief:
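Primary rat cortical neurons on PEI-coated 48-well MEAs (16 electrodes/well) were exposed from plating day 0 to DIV 12, with dosing renewed at DIV 5 and 9. Recordings at DIV 5, 7, 9, 12 were collapsed by trapezoidal AUC, loss-of-signal fit vs DMSO.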

Experiment [10] in a line: CCTE_Shafer_MEA_dev_network_spike_number: CCTE's Neural Network Formation Assay for Number of Network Spikes, Shafer Lab (AID 2284048). The method in brief: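 Extracellular recordings from 16-electrode wells track network formation in rat cortical cultures under continuous treatment from plating. The endpoint is network spike number, expressed as AUC across DIV 5–12 relative to DMSO vehicle.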

Experiment [11] in a line: CCTE_Shafer_MEA_dev_network_spike_peak: CCTE's Neural Network Formation Assay for Mean Number of Electrodes in Network Spike, Shafer Lab (AID 2284049). The essentials: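 Continuous 12-day exposure of rat cortical cultures, starting at plating, on MEA plates. Endpoint: electrodes participating in network-spike peaks, AUC across DIV 5–12, DMSO as negative control.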
The nature of experiment [12]: CCTE_Shafer_MEA_dev_spike_duration_mean: CCTE's Neural Network Formation Assay for Mean Spike Duration, Shafer Lab (AID 2284051).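 Note: mean network spike duration pooled as area under curve over DIV 5 to 12 recordings.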 The essentials:
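Rat cortical primary cultures, 48-well MEA (16 electrodes/well); compound from plating, renewed DIV 5, 9. Network spike duration (AxIS adaptive detector) recorded DIV 5/7/9/12, combined as trapezoidal AUC; loss direction vs DMSO.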

A short description of experiment [13]: CCTE_Shafer_MEA_dev_network_spike_duration_std: CCTE's Neural Network Formation Assay for Standard Deviation of Network Spike Duration, Shafer Lab (AID 2284052).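 Note: area under curve of spike duration SD across recording days 5 to 12; hits are decreases in network spike duration SD versus DMSO vehicle.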 The method in brief: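 Rat cortical cultures, 1.5 x 10^5 cells/well, exposed continuously from plating to DIV 12 with media/compound renewal at DIV 5, 9. Spontaneous activity recorded DIV 5/7/9/12, AxIS adaptive spike detector; AUC across days; negative direction vs DMSO.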

Experiment [14] is described as follows: CCTE_Shafer_MEA_dev_per_network_spike_spike_number_mean: CCTE's Neural Network Formation Assay for Mean Number of Spikes in a Network Spike, Shafer Lab (AID 2284053). The essentials: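 Rat cortical primary cultures on 48-well MEA; compound from day 0, re-dosed with full media change DIV 5, 9. Recorded DIV 5, 7, 9, 12; spikes in 0.05 s window at network-spike peak ÷ total network spikes; AUC; loss vs DMSO.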

The nature of experiment [15]: CCTE_Shafer_MEA_dev_per_network_spike_spike_percent: CCTE's Neural Network Formation Assay for Percent of Spikes in a Network Spike, Shafer Lab (AID 2284054). The essentials: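 Developing networks of rat cortical neurons are dosed at day 0 and recorded extracellularly four times up to day 12. The endpoint is the area under the curve of percent spikes in network spikes, fitted in the negative direction relative to DMSO.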

Experiment [16] is described as follows: CCTE_Shafer_MEA_dev_correlation_coefficient_mean: CCTE's Neural Network Formation Assay for Mean Correlation Coefficient, Shafer Lab (AID 2284093). The essentials:
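Rat cortical cultures, 1.5 x 10^5 cells/well, dosed from day 0 for 12 days. Spontaneous spikes recorded DIV 5/7/9/12; electrode-pair correlation coefficients averaged, AUC taken. Fit in loss direction vs DMSO.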

Experiment [17] is described as follows: UKN2_HCS_IMR90_neural_migration: University of Konstanz (UKN) Leist Lab Neural Crest Cell Migration Assay in human induced IMR90 Pluripotent Stem Cells (UKN2) (AID 2284204). The settings on record: actives raise or lower the signal. The essentials: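 Using a 96-well stopper format with PLO/laminin/fibronectin coating, neural crest cells from iPSC migrate in cytokine-supplemented N2-S medium; after 24 h, chemicals are applied for a further 24 h, then cells are imaged after dye staining.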

Experiment [18] can be described thus: IUF_NPC1b_proliferation_BrdU_72hr: Leibniz Research Institute for Environmental Medicine (IUF) 72-hour Neural Progenitor Cell Bromodeoxyuridine (BrdU) Proliferation Assay (NPC1b) (AID 2284207). The essentials:
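Neural progenitor spheres of human fetal origin are treated for three days; BrdU added for the last 16 h is quantified by luminescence ELISA, with DMSO as baseline and EGF/FGF omission as positive control.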

The nature of experiment [19]: IUF_NPC1a_proliferation_area_72hr: Leibniz Research Institute for Environmental Medicine (IUF) 72-hour Neural Progenitor Cell Proliferation Area Assay (NPC1a) (AID 2284208). The method in brief: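 hNPC spheres (human fetal cortex, GW 16-19), one per poly-Hema U-bottom well; EGF+FGF medium; dosed day 0, no re-dosing; 72 h, 37C, 5% CO2; phase-contrast sphere area; DMSO = baseline; minus-GF = positive ctrl.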

The nature of experiment [20]: IUF_NPC1_viability_72hr: Viability Assessment at 72 hours in the Leibniz Research Institute for Environmental Medicine (IUF) Neural Progenitor Cell Proliferation Assay (NPC1) (AID 2284209). The method in brief:
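Spheres of primary human neural progenitors were plated singly in proliferation medium and treated for 72 h. Mitochondrial reduction of resazurin was then measured by fluorescence and analysed against DMSO controls.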

Experiment [21] in a line: CCTE_Mundy_HCI_Cortical_Synap_Neur_Matur_NeuriteSpotCountPerNeuriteLength: CCTE's Synaptogenesis and Neurite Maturation Assay in rat cortical cells for Neurite Spot Count per Neurite Length, Mundy Lab (AID 2284210). The essentials: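 Neurite-associated synapse density (synaptophysin puncta per unit neurite length) is measured by fluorescence high-content imaging in rat cortical cultures treated from DIV 7 and fixed at DIV 12, with DMSO as negative control.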

Experiment [22] can be described thus: CCTE_Mundy_HCI_Cortical_Synap_Neur_Matur_BPCount: CCTE's Synaptogenesis and Neurite Maturation Assay in rat cortical cells for Branch Point Count, Mundy Lab (AID 2284211). The essentials: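 HCI read-out of branch points from MAP2/synaptophysin/Hoechst immunofluorescence; rat cortical cultures, AraC DIV 5, dosing DIV 7, fixed DIV 12; fit in positive direction vs DMSO baseline.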

Experiment [23] is described as follows: CCTE_Mundy_HCI_Cortical_NOG_NeuriteCount: CCTE's Neurite Outgrowth Assay in rat cortical cells for Neurite Count, Mundy Lab (AID 2284212).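 Note: cells fixed about two days after chemical exposure began.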 The essentials:
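Rat cortical primary cells; compound added 2 h post-plating, 1/10 dilution of working solution. Anti-betaIII-tubulin/AF488 ICC; ArrayScan neurite count vs DMSO.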

Usually AC50 stands for the midpoint of the concentration-response curve, whichever way the signal moves. On to `Cc1[nH]n(C)c(=O)c1C(=O)c1ccc(C(F)(F)F)cc1S(C)(=O)=O`, for which the call in experiment [1], in [2], in experiment [3], in [4], in experiment [5] and in experiment [6] was inactive. Also, the call in experiment [7], in experiment [8], in experiment [9], in experiment [10], in experiment [11] and in [12] was inactive. The compound was classed as inactive in [13], in experiment [14], in experiment [15], in experiment [16], in experiment [17] and in experiment [19]. The compound was called inactive in experiment [20], in experiment [21], in experiment [22] and in experiment [23]. The AC50 in experiment [18] is 43.4 µM (active).
